Measured values from PubChem BioAssay (Tox21).
Records with an inconclusive call do not appear. A call without a number means that no potency is given here. The source made the active and inactive calls. Calls follow the shape of the dose curve; as a rule, active = well fitted activation curve with a large enough effect in the repeat runs; inconclusive = weak or mixed curves; inactive = flat fitted curve, though single readings scatter.

Experiment: A CellTox Green Cytotoxicity Assay to monitor cytotoxicity in HEK293 cells - 24 hour (AID 1224875); also: nearly all actives have a fitted effect of over 45% in size
Settings: CellTox Green fluorescence; series mostly up to 76.8 µM
Text: National Center for Advancing Translational Sciences [NCATS]
NIH Chemical Genomics Center [NCGC]
U.S. Environmental Protection Agency [EPA]
National Institutes of Environmental Health Sciences [NIEHS]
National Toxicology Program [NTP]
Cell-based models are critical for drug discovery. Determining the natural cytotoxic effects resulting from test compounds is an essential research activity. A CellTox Green Cytotoxicity Assay to monitor cytotoxicity in real time of continues cell culture during 40 hours of the compound treatment was used to screen Tox21 10K library compounds in Hek293 cells. CellTox Green Cytotoxicity Assay is a nonlytic, homogeneous, biofluorescent method to measure cytotoxicity in cell culture after experimental manipulation. The assay system uses a proprietary asymmetric cyanine dye that is excluded from viable cells but preferentially stains the dead cell's DNA. […] Viable cells produce no appreciable increases in fluorescence. Therefore, the fluorescence signal produced by the binding interaction with dead cell DNA is proportional to cytotoxicity.
The mixture of Hek293 cell suspension and reagents were dispensed at 600cells/6 ul/well in 1536-well tissue culture treated black solid bottom plates using a Multidrop dispenser. After the assay plates were incubated at a 37 C/5% CO2 incubator for 5 hours, 23 nL of compounds dissolved in DMSO, positive and negative controls was transferred to the assay plate by a pintool work station. The plates were incubated at 37 C for 40 hours. The fluorescence intensity were measured at 0h, 8h, 16h, 24h, 32h and 40h time points using ViewLux plate reader during compound treatment.
Potency is read from the fitted curve at half-maximal effect.

| SMILES | Potency |
| --- | --- |
| CC(CC(C#N)(c1ccccc1)c1ccccc1)N(C)C (stereo not given) | inactive |
| [O]=[Cd] | inactive |
| CCCCOC(=O)[C@@H](C)Oc1ccc(Oc2ccc(C#N)cc2F)cc1 | inactive |
| O=C1OC(CCN2CCCCC2)OC1(c1ccccc1)c1ccccc1 (stereo not given) | inactive |
| COCC(=O)N(c1c(C)cccc1C)N1CCOC1=O | inactive |
| N#CC(Cl)(Cl)Cl | inactive |
| CC(N)=S | inactive |
| CN/C(=N\[N+](=O)[O-])NCC1CCOC1 (stereo not given) | inactive |
| CC1CCC(=O)O1 (stereo not given) | inactive |
| Nc1cnn(-c2ccccc2)c(=O)c1Cl | inactive |
| CCC(Cl)[N+](=O)[O-] (stereo not given) | inactive |
| NC(=O)c1cc([N+](=O)[O-])cc([N+](=O)[O-])c1 | inactive |
| CC(C)CC#N | inactive |
| CCC1(c2ccccc2)C(=O)N=C(O)NC1=O (stereo not given) | inactive |
| CC(Cl)(Cl)[N+](=O)[O-] | inactive |
| Nc1cc2c3c(c1)C(c1ccccc1)=N[C@@H](NC(=O)c1cccnc1)C(=O)N3CC2 | inactive |
| Cc1coc2c1CCC(C)C2 (stereo not given) | inactive |
| CNNC | inactive |
| OC(c1ccc(F)cc1)(c1cncnc1)c1ccccc1Cl (stereo not given) | inactive |
| CCC/C(=N\OCC)C1=C(O)CC(CC(C)SCC)CC1=O (stereo not given) | inactive |

| SMILES | Potency |
| --- | --- |
| CC(C=O)Cc1ccc2c(c1)OCO2 (stereo not given) | inactive |
| CCOP(=S)(OCC)SCSc1ccc(Cl)cc1 | inactive |
| CCC1(c2ccccc2)C(=O)NC(=O)NC1=O | inactive |
| BrCCCCCCBr | inactive |
| N#CCCC#N | inactive |
| Cc1ncc(CNC(=O)N(CCCl)N=O)c(N)n1 | inactive |
| CCC(C)(C)c1cc(-n2nc3ccccc3n2)c(O)c(C(C)(C)CC)c1 | inactive |
| C[C@]12CC[C@H]3[C@@H](CC=C4C[C@@H](O)CC[C@@]43C)[C@@H]1CC[C@@H]2O | inactive |
| ClC(Cl)(Cl)C(Cl)(Cl)Cl | inactive |
| CC1(C)CON(Cc2ccccc2Cl)C1=O | inactive |
| CCCCC(=O)Cl | inactive |
| O=C(O)c1cccc(Cl)c1 | inactive |
| Nc1c(Br)cc([N+](=O)[O-])cc1[N+](=O)[O-] | inactive |
| COc1cccc(C(=O)NN(C(=O)c2cc(C)cc(C)c2)C(C)(C)C)c1C | inactive |
| COC(=O)C(C)Oc1ccc(Oc2ccc(Cl)cc2Cl)cc1 (stereo not given) | inactive |
| c1cc[c]([Hg][c]2ccccc2)cc1 | 43.6 µM (active) |
| Cc1ncsc1CCCl | inactive |
| Fc1cc(Br)ccc1CBr | inactive |
| O=C(N[C@H]1CN2CCC1CC2)c1cc2ccoc2cn1 | inactive |
| CCCCc1c(C)nc(NCC)[nH]c1=O | inactive |
